A selection: hits, their analogues and other compounds. The true share with any hit is near 19%.
DT40 TDP1 no CPT = qHTS for Inhibitors of human tyrosyl-DNA phosphodiesterase 1 (TDP1): qHTS in cells in absence of CPT; DT40 Tdp1-/- hTDP1 cells, no CPT, ATP luminescence, 48 h; Potency, µM (series often up to 46.2 µM), for inactives: top-dose activity change, negative = growth inhibition, hits mostly inhibitors; hit rate 15% among 420,000; note: potency is the fitted concentration of half-maximal effect; nearly all actives have a fitted effect of over 55% in size
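Chicken DT40 Tdp1-/- cells stably complemented with human TDP1 were seeded at 400 cells/well with DMSO in place of 20 nM camptothecin. After compound pinning, cells grew at least 48 hr at 37 °C; viability read by CellTiter-Glo luminescence.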
TDP1 cell CPT = growth inhibition of DT40 Tdp1-/-;hTDP1 cells with camptothecin (screen for TDP1 inhibitors); chicken DT40 Tdp1-/-;hTDP1 cells + 20 nM CPT, ATP luminescence, 48 h; Potency, µM (series often up to 46.2 µM), inactives show top-dose activity change, negative = growth inhibition, usual class: inhibitors; hit rate 12% among 420,000; AID 686979; note: potency is the fitted concentration of half-maximal effect; nearly all actives have a fitted effect of over 55% in size
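Chicken DT40 Tdp1-/- cells stably complemented with human TDP1 were seeded at 400 cells/well in medium containing 20 nM camptothecin, exposed to pin-transferred compounds, and grown at 37 °C for at least 48 hr. Viability was read as ATP luminescence.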
HT1080NT lethal = kills 2HG-producing HT-1080-NT fibrosarcoma cells | HT-1080-NT fibrosarcoma viability, CellTiter-Glo ATP luminescence, 48 h | Potency, µM (doses to about 46.1 µM), for inactives: at the highest dose activity, negative = less viability, actives largely listed as cytotoxic | hit rate 1.6% among 360,000;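 note: NT is the 2HG producing partner of a matched IDH1 knockdown line; potency is the fitted concentration of half-maximal effect; 0% = DMSO-treated cells and -100% = media-only wells without cells; nearly all actives have a fitted effect of over 55% in size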
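Toxicity toward the 2HG-producing NT line was scored as %Activity, normalised to DMSO and no-cell wells, from CellTiter-Glo luminescence after 48 hours' treatment.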
HT1080 IDH1KD tx = HT-1080 IDH1 knockdown cell toxicity (counter line); HT-1080 IDH1 knockdown viability, ATP luminescence, 48 h; Potency, µM (titrated, usually from 46.1 µM), inactives show top-dose activity, negative = toxicity, actives largely listed as cytotoxic; hit rate 2% among 360,000; AID 686971;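 note: potency is the fitted concentration of half-maximal effect; 0% = DMSO wells and -100% = cell-free medium wells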
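% activity derives from luminescence (CellTiter-Glo), normalised to DMSO and no-cell wells. HT-1080-IDH1KD cells, 750/well, had 48 h compound exposure at 37 °C.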
IL-1B inflam inh = inhibitors of inflammasome signaling (IL-1 beta secretion). THP-1 LPS/ATP IL-1B secretion, AlphaLISA, 16 h; hits give low values. activity change, % at 57.5 µM. hit rate 4.7% among 360,000; in the data active = activity change below about -50%; inconclusive = mostly about -30% to -49%
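Secreted IL-1B measured by AlphaLISA bead assay after 16 h compound exposure of THP-1 cells; compounds (final up to 57.5 uM) added 1 h before LPS (250 ng/mL) and ATP (1.25 mM) stimulation; lower signal means less secretion.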
Starred values were filed as active, the others as inactive; i = inactive; ? = inconclusive; nt = not tested or not shown; [ ] = another dose, or the depositor's remark. Unless noted, calls come from the whole dose curve; as a rule, active = well fitted curve in the direction sought with a large enough effect; inconclusive = small, poorly fitted or top-dose-only effect, or another doubt; inactive = no such curve, though single readings can be large; an effect the other way counts as inactive or inconclusive. Unless noted, % is set by controls: 0 for no effect and ±100 for the full control effect.

SMILES	DT40 TDP1 no CPT	TDP1 cell CPT	HT1080NT lethal	HT1080 IDH1KD tx	IL-1B inflam inh
CN(C)c1ccc(NC(=O)CC(NCc2ccccn2)C(=O)O)cc1 (stereo unspecified)	-1%	-4%	-2%	0%	20
Cc1cc(O)c(C(=O)/C=C/c2ccccc2O)c(=O)o1	29µM*	23µM*	2%	5%	?
Cc1cccc(N2CCN(C(=O)NCc3ccc(Cl)cc3)CC2)c1	21µM*	?	?	?	-6
CCN(CC)S(=O)(=O)c1ccc(C(=O)NC2CC(=O)N(c3ccc4c(c3)OCCO4)C2)cc1 (stereo unspecified)	?	-13%	nt	nt	nt
COc1ccc(CCNC(=O)c2ccc(-n3c(C)cc4c3CCC(C)C4)cc2)cc1OC (stereo unspecified)	21µM*	?	nt	nt	nt
CCn1ccnc1CN(C)C(=O)C1CCC(=O)N(Cc2cccc(C(F)(F)F)c2)C1 (stereo unspecified)	-1%	2%	0%	-6%	3
CC1CCC(=O)N(CCOc2ccccc2)CC1 (stereo unspecified)	-11%	?	15%	24%	-1
O=Cc1c(Sc2ccccc2)nc2ccccn2c1=O	16µM*	?	?	?	-114*
Cc1ncoc1C(=O)NCc1nc(-c2cccc(NC(=O)c3ccccn3)c2)oc1C	?	-6%[9.04 µM]	nt	nt	nt
Cc1nn(-c2ccccc2)c(Cl)c1C1C(C#N)=C(N)OC2=C1C(=O)CC(C)(C)C2 (stereo unspecified)	?	?	?	?	34
O=C1C2CC=CCC2C(=O)N1c1nccs1 (stereo unspecified)	-1%	2%	6%	14%	10
CN(Cc1ccccn1)Cc1nc(Cc2ccccc2Cl)no1	14%	3%	3%	8%	0
COc1ccc(-c2csc(NC(=O)c3ccco3)n2)cc1	-13%	-6%	10%	4%	-26
O=C(CN1C(=O)NC2(CCCC2)C1=O)Nc1ccccc1C(F)(F)F	-9%	5%	15%	2%	-6
CCOc1ccccc1CNCc1cccn1-c1nnc(N2CCN(c3ccccc3)CC2)s1	3.3µM*	5.8µM*	nt	nt	nt
COc1ccc(Cn2c(=O)n(-c3ccc(OC)cc3)c(=O)c3c2c2cc(OC)ccc2n3C)cc1	-27%	-17%	nt	nt	nt
CCCCC(c1nnnn1CC1CCCO1)N1CCN(c2cc(Cl)ccc2C)CC1 (stereo unspecified)	16µM*	?	-9%	-6%	-11
CCN1C(=O)CS/C1=N\S(=O)(=O)c1ccc(Cl)cc1	-6%	8%	-3%	-2%	2
COc1ccc2sc(-c3ccccc3OC)c(C#Cc3cncn3C)c2c1	?	?	?	?	-21
CCOC(=O)CSc1nc2sc3c(c2c(=O)n1-c1ccccc1)CCN(C)C3	?	?	0%	-2%	0
CCn1nc(C)cc1C(=O)Sc1ccc(C)cc1	?	?	-5%	-27%	?
CCOC(=O)CCc1ccc(NC(=O)/C=C/c2ccc([N+](=O)[O-])o2)cc1	3.3µM*	1.8µM*	8.2µM*	2.9µM*	-80*
O=C(c1ccc(CS(=O)c2ccccc2Cl)o1)N1CCOCC1 (stereo unspecified)	13%	-7%	-3%	11%	10
COc1ccccc1CNC(=O)CN1C(=O)NC2(CCCCCC2)C1=O	-24%	9%	7%	15%	5
CCOc1ccc2oc(C(=O)Nc3ccc(C)cn3)c(C)c2c1	18µM*	?	3%	8%	29
SMILES	DT40 TDP1 no CPT	TDP1 cell CPT	HT1080NT lethal	HT1080 IDH1KD tx	IL-1B inflam inh
CCCCNC(=O)C1(C)CCN1Cc1ccc(C(=O)OCC)cc1 (stereo unspecified)	?	?	10%	7%	42
COCCNC(=S)N/N=C(\C)c1ccc(-n2ccnc2)cc1	3.5µM*	4.5µM*	?	10µM*	74
CCN1CCN(c2nnc(-n3cccc3C(=O)Nc3cccc(OC)c3)s2)CC1	?	-25%	nt	nt	nt
CCOc1ccc(NC(=O)C(Cc2ccccc2)N2C(=O)c3cccc4cccc(c34)C2=O)cc1 (stereo unspecified)	8.2µM*	12µM*	-18%	-20%	93
COC(=O)N1CCCCC1c1cc(C(=O)Nc2ccc3c(c2)OCO3)no1 (stereo unspecified)	-25%	0%	-2%	3%	0
CC1CCCCN1Cc1c(O)ccc2c(=O)c(-c3nc4ccccc4s3)c(N)oc12 (stereo unspecified)	23µM*	?	?	?	-30
O=c1cc(-c2ccncc2)oc2ccccc12	?	-30%	-13%	-5%	-77*
C/C(=C\C(=S)Nc1ccccc1)Nc1ccc2ccccc2c1	?	18µM*	3%	1%	10
N#Cc1cccc(Nc2ncnc3c2cnn3-c2cccc(Cl)c2)c1	23µM*	?	nt	nt	nt
CCOc1ccc(CCNC(=O)C2CCCN(c3ncnc4c3nc3n4CCCCC3)C2)cc1 (stereo unspecified)	23µM*	?	14%	13%	-12
COc1ccc(-n2sc3ccc(F)cc3c2=O)cc1	2.6µM*	2.6µM*	?	?	-106*
Cc1nc2ccn(Cc3cccnc3)c(=O)c2cc1C(=O)N1CCN(c2ccccc2)CC1	-1%	-1%	nt	nt	nt
Cc1ccc(-n2nc3c(=O)n(CC(=O)NCc4ccccc4)nc(C)c3c2C)cc1	-3%	8%	16%	9%	15
Cc1ccccc1Nc1nnc(SCC2CCCCO2)s1 (stereo unspecified)	18µM*	?	-2%	1%	?
Cc1ccc(NC(=O)CCC(=O)NNC(=O)c2ccccc2Cl)c(C)c1	?	11%	-2%	8%	1
O=C(NC1CCCC1)C(c1ccncc1)N(Cc1ccccc1)C(=O)c1ccc(-c2ccccc2)[nH]1 (stereo unspecified)	16µM*	21µM*	?	?	-79*
CCOC(=O)C1=C(C)Nc2ccccc2N=C1NC(=O)c1oc2ccccc2c1COC	16µM*	21µM*	-9%	-17%	0
COc1cc(-c2cc(C)c3c(OC)ccc(OC)c3n2)cc2c1OCCN(C(=O)Cn1nc(C)cc1C)C2	-30%	1%[9.04 µM]	nt	nt	nt
O=Cc1cn(CCC(=O)O)nc1-c1cccc(Br)c1	-20%	-16%	17%	-1%	33

Compound activity (PubChem BioAssay)
